# Assay results published in PubChem BioAssay (EPA / NIEHS).
# Records with an inconclusive call do not appear. Some structures have more than one record in an assay (separate samples or runs), and their calls can disagree. Active and inactive are the calls of the source. Rule for the calls: active = hit-call score of the fitted dose curve at least 0.9, where 1 is the maximum; inconclusive = response in the unintended direction; inactive = score below 0.9.
# Legend:
# [1] = target: Luciferin 4-monooxygenase (Photinus pyralis) (UniProt P08659); assay: CCTE_Simmons_QuantiLum_inhib_2: CCTE's Firefly Luciferase Inhibition Assay, Simmons Lab (AID 2283767);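 for AC50: potency for inhibitors that lower luciferase luminescence relative to DMSO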
# Method in brief: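 Luminescence loss relative to DMSO vehicle defines inhibition; detection reagent containing 150 uM D-luciferin and 147 uM dATP (final, pH 7.8) is injected immediately before each read. Enzyme is preincubated with an 8-point titration (5 nM–87.5 uM final) for 30 min at 37C.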
# [2] = ACEA_AR_agonist_AUC_viability: ACEA Biosciences xCELLigence Real-Time Cell Analysis on Androgen Receptor Agonism for Viability (AID 2283775);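 for AC50: viability read 80 hours after compound addition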
# Method in brief: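 Real-time impedance tracking of 22Rv1 growth, readings every 5 min for 5 h then hourly; area-under-curve viability endpoint at 80 hours, relative to DMSO. Compounds at eight concentrations, 1:4 steps, top 100 uM, n = 2.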
# [3] = ACEA_AR_antagonist_AUC_viability: ACEA Biosciences xCELLigence Real-Time Cell Analysis on Androgen Receptor Antagonism for Viability (AID 2283776);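 note: 22Rv1 human prostate cancer cells growing on impedance electrode plates; hits lower the growth signal relative to DMSO meaning cytotoxicity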
# Method in brief: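 Real-time electrical impedance tracks 22Rv1 proliferation after continuous compound exposure (top 100 uM final, 1:4 steps, 8 concentrations). The 80 h area-under-curve serves as the cytotoxicity readout relative to DMSO.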
# [4] = test system: chicken Androgen Receptor (AR), gene 422165; assay: ATG_chAR_XSP1: Attagene TRANS-FACTORIAL Multi-Species (XSP1) HepG2 Assay for chicken Androgen Receptor (AR) (AID 2283768)
# Method in brief: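 HepG2 cells transiently transfected with multiplexed GAL4-UAS reporter units expressing chimeric chicken AR-Gal4; 3 nM 6-alpha-fluorotestosterone for partial AR stimulation; 24 h after dosing, reporter mRNA by RT-PCR and capillary electrophoresis, gain-of-signal versus DMSO.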
# [5] = test system: zebrafish Androgen Receptor (AR), gene 100005148; assay: ATG_zfAR_XSP1: Attagene TRANS-FACTORIAL Multi-Species (XSP1) HepG2 Assay for zebrafish Androgen Receptor (AR) (AID 2283771)
# Method in brief: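 HepG2 cells were transiently transfected with a zebrafish AR-GAL4 reporter system and partially stimulated with 3 nM 6-alpha-fluorotestosterone. Reporter mRNA was measured after 24 h dosing by RT-PCR with capillary electrophoresis, and gain-of-signal was fitted relative to DMSO.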
# [6] = target: zebrafish Estrogen Receptor (ESR1), esr1 (gene 259252) (UniProt P57717); assay: ATG_zfER1_XSP1: Attagene TRANS-FACTORIAL Multi-Species (XSP1) HepG2 Assay for zebrafish Estrogen Receptor (ESR1) (AID 2283772)
# Method in brief: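 Transfect HepG2 with GAL4-UAS multi-reporter constructs; treat 24 h (medium carries 3 nM 6-alpha-fluorotestosterone); extract RNA, reverse-transcribe, PCR-amplify, FAM-label, digest with HpaI; resolve by capillary electrophoresis and compare against DMSO baseline.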
# [7] = test system: zebrafish Estrogen Receptor (ESR2B), gene 317733; assay: ATG_zfER2b_XSP1: Attagene TRANS-FACTORIAL Multi-Species (XSP1) HepG2 Assay for zebrafish Estrogen Receptor (ESR2B) (AID 2283773)
# Method in brief: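 HepG2 cells transiently transfected with multiple GAL4-UAS reporter units expressing chimeric zebrafish ER2b-Gal4; 24 h chemical exposure with 3 nM 6-alpha-fluorotestosterone present. Reporter mRNA measured by RT-PCR and capillary electrophoresis; gain of signal fitted versus DMSO.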
# [8] = test system: frog Estrogen Receptor (ESR2), gene 100174814; assay: ATG_frER2_XSP1: Attagene TRANS-FACTORIAL Multi-Species (XSP1) HepG2 Assay for frog Estrogen Receptor (ESR2) (AID 2283774)
# Method in brief: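 HepG2 cells transiently transfected with GAL4-UAS multiplexed reporter units expressing chimeric NR-Gal4 proteins; reporter mRNA measured 24 h after dosing by RT-PCR, FAM labeling, HpaI digestion and capillary electrophoresis. Gain-of-signal relative to DMSO; 3 nM 6-alpha-fluorotestosterone present.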
# [9] = test system: frog Estrogen Receptor (ESR1), gene 398734; assay: ATG_frER1_XSP1: Attagene TRANS-FACTORIAL Multi-Species (XSP1) HepG2 Assay for frog Estrogen Receptor (ESR1) (AID 2283777)
# Method in brief: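 Read-out: fluorescent reporter mRNA via RT-PCR, HpaI digestion and capillary electrophoresis, after 24 h chemical exposure of transiently transfected human HepG2 cells expressing exogenous NR-Gal4 chimeras. DMSO served as baseline for positive-direction fitting.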
# [10] = test system: zebrafish Estrogen Receptor (ESR2A), gene 317734; assay: ATG_zfER2a_XSP1: Attagene TRANS-FACTORIAL Multi-Species (XSP1) HepG2 Assay for zebrafish Estrogen Receptor (ESR2A) (AID 2283778)
# Method in brief: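 HepG2 cells transiently transfected with multiplexed GAL4-UAS reporter units and chimeric NR-GAL4 receptors; 24 h compound exposure with 3 nM 6-alpha-fluorotestosterone present. Reporter mRNA quantified by RT-PCR and capillary electrophoresis, gain-of-signal fitted relative to DMSO.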
# [11] = target: chicken Estrogen Receptor (ESR1), ESR1 (gene 396099) (UniProt P06212); assay: ATG_chERa_XSP1: Attagene TRANS-FACTORIAL Multi-Species (XSP1) HepG2 Assay for chicken Estrogen Receptor (ESR1) (AID 2283779)
# Method in brief: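 HepG2 cells transiently transfected with multiplexed GAL4-UAS reporter units expressing chimeric NR-Gal4 proteins; 3 nM 6-alpha-fluorotestosterone present. Reporter mRNA measured 24 h after dosing by RT-PCR, FAM labelling, HpaI digest and capillary electrophoresis; gain of signal versus DMSO.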
# [12] = ArunA_CellTiter_hNC: Viability Assessment in the ArunA Biomedical's Oris Neural Crest (hNC) Cell Migration Assay (AID 2283752)
# Method in brief: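 Cell titer was measured with the CellTiter Aqueous One reagent after 72 h of chemical dosing. Cells were H9-derived embryonic neural crest stem cells seeded on Matrigel, 60,000 per well, and given 16 h at 37C beforehand.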
# [13] = ArunA_CellTiter_hNP: Viability Assessment in the ArunA Biomedical's Oris Neural Crest (hNC) Cell Migration Assay (AID 2283753)
# Method in brief: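 H9-derived hNP1 neuroprogenitors, 60,000/well on Matrigel, cultured 16 h, then 72 h chemical exposure in test medium. Cell titer via CellTiter Aqueous One; positive-direction fit vs DMSO.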
# [14] = ArunA_Migration_hNP: ArunA Biomedical's Oris Neuroprogenitor (hNP) Cell Migration Assay (AID 2283754)
# Method in brief: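 Human H9-derived hNP1 neuroprogenitors on Matrigel with LIF/bFGF, plated around seeding stoppers for 16 h at 37C; stoppers removed at start of 72 h chemical exposure. Calcein-AM staining, fluorescence 494/517 nm in detection zone; loss-of-signal vs DMSO; cytochalasin D control.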
# [15] = ArunA_Migration_hNC: ArunA Biomedical's Oris Neural Crest (hNC) Cell Migration Assay (AID 2283755)
# Method in brief: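 Human H9-derived neural crest stem cells, 60,000/well on Matrigel, 16 h at 37C, then 72 h chemical exposure after seeding-stopper removal. Migration into detection zone read as calcein-AM fluorescence (ex494/em517), relative to DMSO.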
# [16] = ArunA_NOG_NucleusCount: ArunA Biomedical's Neurite Outgrowth (NOG) Assay for Nucleus Count (AID 2283756)
# Method in brief: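 Human H9-derived differentiated neurons were exposed for 48 h right after seeding. Hoechst-stained nuclei gated by size and intensity were counted by automated high-content imaging as viable neurons. Loss of signal vs DMSO.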
# [17] = ArunA_NOG_BranchPointsPerNeurite: ArunA Biomedical's Neurite Outgrowth (NOG) Assay for Branch Points Per Neurite (AID 2283759)
# Method in brief: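 Automated image analysis traced neurites (processes >10 um) from valid cell bodies after Hoechst and βIII-tubulin staining. hNN cells from H9 embryonic stem cells, 48 h exposure. Fitted bidirectionally against DMSO.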
# Chain of Luciferin 4-monooxygenase (Photinus pyralis) (P08659 whole entry, looked up): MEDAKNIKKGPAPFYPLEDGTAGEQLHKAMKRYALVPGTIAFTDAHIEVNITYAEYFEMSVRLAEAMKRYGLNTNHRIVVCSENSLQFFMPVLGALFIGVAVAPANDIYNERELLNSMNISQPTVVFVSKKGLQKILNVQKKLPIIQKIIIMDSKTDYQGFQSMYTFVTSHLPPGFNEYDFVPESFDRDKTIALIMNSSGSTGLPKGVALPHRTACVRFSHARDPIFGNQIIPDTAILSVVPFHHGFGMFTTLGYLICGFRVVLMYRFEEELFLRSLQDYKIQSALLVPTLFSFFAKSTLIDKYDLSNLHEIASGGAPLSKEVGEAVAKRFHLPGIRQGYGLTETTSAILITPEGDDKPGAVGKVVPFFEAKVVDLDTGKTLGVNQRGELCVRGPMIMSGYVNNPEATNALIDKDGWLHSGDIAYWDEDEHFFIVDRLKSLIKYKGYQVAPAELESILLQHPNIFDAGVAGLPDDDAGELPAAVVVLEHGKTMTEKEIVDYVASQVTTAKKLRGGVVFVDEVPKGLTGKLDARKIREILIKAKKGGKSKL
# Chain of zebrafish Estrogen Receptor (ESR1), esr1 (gene 259252) (P57717 whole entry, looked up, the tested form may be a part): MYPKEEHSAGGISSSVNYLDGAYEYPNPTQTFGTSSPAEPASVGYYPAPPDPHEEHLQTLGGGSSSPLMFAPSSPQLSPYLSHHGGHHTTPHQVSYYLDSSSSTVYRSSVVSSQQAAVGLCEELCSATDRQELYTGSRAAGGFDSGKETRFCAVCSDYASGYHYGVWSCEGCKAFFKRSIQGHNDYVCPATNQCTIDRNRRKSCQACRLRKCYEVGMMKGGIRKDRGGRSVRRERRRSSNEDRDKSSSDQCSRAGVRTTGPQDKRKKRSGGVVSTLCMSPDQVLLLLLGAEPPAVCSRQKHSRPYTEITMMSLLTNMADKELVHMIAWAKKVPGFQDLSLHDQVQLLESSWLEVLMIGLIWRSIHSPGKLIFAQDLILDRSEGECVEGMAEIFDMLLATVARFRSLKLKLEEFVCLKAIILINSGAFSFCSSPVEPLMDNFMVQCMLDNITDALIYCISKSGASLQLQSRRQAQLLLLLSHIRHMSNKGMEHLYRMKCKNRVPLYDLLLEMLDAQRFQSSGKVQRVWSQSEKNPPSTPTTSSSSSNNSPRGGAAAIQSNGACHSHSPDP
# Chain of chicken Estrogen Receptor (ESR1), ESR1 (gene 396099) (P06212 whole entry, looked up, the tested form may be a part): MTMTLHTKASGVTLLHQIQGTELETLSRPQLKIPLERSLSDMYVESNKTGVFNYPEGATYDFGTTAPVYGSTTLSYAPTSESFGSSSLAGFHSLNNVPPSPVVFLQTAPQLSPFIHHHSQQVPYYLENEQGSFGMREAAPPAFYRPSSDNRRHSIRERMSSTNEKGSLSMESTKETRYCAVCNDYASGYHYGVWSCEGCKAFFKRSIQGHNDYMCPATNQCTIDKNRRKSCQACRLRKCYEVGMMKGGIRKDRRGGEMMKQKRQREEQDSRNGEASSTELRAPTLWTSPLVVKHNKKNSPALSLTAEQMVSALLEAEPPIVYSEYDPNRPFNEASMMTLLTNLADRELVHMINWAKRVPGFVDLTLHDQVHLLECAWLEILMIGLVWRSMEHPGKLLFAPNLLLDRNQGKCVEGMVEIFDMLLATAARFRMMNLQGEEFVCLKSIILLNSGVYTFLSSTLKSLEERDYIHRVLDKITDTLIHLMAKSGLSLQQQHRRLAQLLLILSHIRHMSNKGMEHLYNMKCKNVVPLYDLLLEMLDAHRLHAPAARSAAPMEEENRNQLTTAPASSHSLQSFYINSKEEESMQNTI
smiles,measurement,setting,value
CNC(=S)S,outcome,[1],inactive
same,outcome,[2],inactive
same,outcome,[3],inactive
CC(C)Oc1cc(-n2nc(C(C)(C)C)oc2=O)c(Cl)cc1Cl,AC50,[4],18 µM (active)
same,outcome,[5],inactive
same,outcome,[6],inactive
same,AC50,[7],29.6 µM (active)
same,AC50,[8],33.5 µM (active)
same,AC50,[2],50 µM (active)
same,AC50,[3],50 µM (active)
same,AC50,[9],7.92 µM (active)
same,outcome,[10],inactive
same,AC50,[11],27.2 µM (active)
CCOC(=O)CC(SP(=S)(OC)OC)C(=O)OCC (stereo not given),outcome,[1],inactive
same,AC50,[2],92.5 µM (active)
same,AC50,[3],85.1 µM (active)
CCCCOC(=O)c1ccccc1C(=O)OCCCC,outcome,[4],inactive
same,AC50,[7],24.6 µM (active)
same,AC50,[2],77.2 µM (active)
same,AC50,[3],66.1 µM (active)
same,outcome,[9],inactive
same,AC50,[11],26.7 µM (active)
CCCN(CCC)c1c([N+](=O)[O-])cc(S(N)(=O)=O)cc1[N+](=O)[O-],outcome,[1],inactive
same,AC50,[4],59.5 µM (active)
same,outcome,[5],inactive
same,outcome,[6],inactive
same,AC50,[7],14.2 µM (active)
same,AC50,[8],11.2 µM (active)
same,AC50,[9],12.7 µM (active)
same,AC50,[10],33.4 µM (active)
same,AC50,[11],16.2 µM (active)
O=C(O)c1nc(Cl)ccc1Cl,outcome,[1],inactive
same,outcome,[2],inactive
same,outcome,[3],inactive
CN(C)C(=S)SSC(=S)N(C)C,AC50,[1],80.1 µM (active)
same,AC50,[2],20 µM (active)
same,AC50,[3],22.6 µM (active)
CCCCNC(=O)n1c(NC(=O)OC)nc2ccccc21,AC50,[1],21.5 µM (active)
same,AC50,[2],45.6 µM (active)
same,AC50,[3],61.6 µM (active)
CC1COC(Cn2cncn2)(c2ccc(Oc3ccc(Cl)cc3)cc2Cl)O1 (stereo not given),outcome,[1],inactive
same,AC50,[2],44.8 µM (active)
same,AC50,[3],30.3 µM (active)
CCCC1COC(Cn2cncn2)(c2ccc(Cl)cc2Cl)O1 (stereo not given),AC50,[1],14.4 µM (active)
same,outcome,[6],inactive
same,AC50,[7],27.6 µM (active)
same,AC50,[8],27 µM (active)
same,outcome,[2],inactive
same,AC50,[3],74.8 µM (active)
same,outcome,[9],inactive
same,outcome,[10],inactive
same,outcome,[11],inactive
CON(C)C(=O)Nc1ccc(Cl)c(Cl)c1,outcome,[1],inactive
same,outcome,[6],inactive
same,AC50,[7],35.9 µM (active)
same,AC50,[8],29.1 µM (active)
same,outcome,[2],inactive
same,AC50,[3],15.8 µM (active)
same,outcome,[3],inactive
same,AC50,[9],10.4 µM (active)
same,outcome,[10],inactive
same,AC50,[11],27.3 µM (active)
CC(C)(C)c1ccc(CSc2cnn(C(C)(C)C)c(=O)c2Cl)cc1,outcome,[12],inactive
same,outcome,[13],inactive
same,AC50,[14],0.0196 µM (active)
same,AC50,[15],0.0516 µM (active)
same,outcome,[16],inactive
same,outcome,[17],inactive
same,outcome,[4],inactive
same,outcome,[5],inactive
same,outcome,[6],inactive
same,outcome,[7],inactive
same,outcome,[8],inactive
same,AC50,[2],16 µM (active)
same,AC50,[3],26.9 µM (active)
same,outcome,[9],inactive
same,outcome,[10],inactive
same,outcome,[11],inactive
C=CCC1=C(C)[C@@H](OC(=O)[C@@H]2[C@@H](C=C(C)C)C2(C)C)CC1=O,AC50,[12],0.992 µM (active)
same,outcome,[13],inactive
same,outcome,[14],inactive
same,outcome,[16],inactive
same,outcome,[1],inactive
same,AC50,[2],66.9 µM (active)
same,AC50,[3],61.3 µM (active)
Oc1ccccc1-c1ccccc1,outcome,[1],inactive
same,AC50,[2],50 µM (active)
same,outcome,[2],inactive
same,AC50,[3],48.6 µM (active)
C=CCC1=C(C)C(OC(=O)C2C(C=C(C)C)C2(C)C)CC1=O (stereo not given),outcome,[1],inactive
same,AC50,[2],52.5 µM (active)
same,AC50,[3],52.5 µM (active)
CO/C=C(/C(=O)OC)c1ccccc1Oc1cc(Oc2ccccc2C#N)ncn1,outcome,[4],inactive
same,outcome,[8],inactive
same,AC50,[2],46.7 µM (active)
same,AC50,[3],45.3 µM (active)
same,outcome,[11],inactive
COP(N)(=O)SC (stereo not given),outcome,[1],inactive
same,outcome,[2],inactive
same,outcome,[3],inactive
CCOP(=S)(OCC)SCn1c(=O)oc2cc(Cl)ccc21,outcome,[1],inactive
same,AC50,[7],24.5 µM (active)
same,AC50,[2],91.5 µM (active)
same,AC50,[3],76.9 µM (active)
O=C(Nc1ccccc1)Nc1ccnc(Cl)c1,outcome,[1],inactive
same,AC50,[2],39.1 µM (active)
same,AC50,[3],30.8 µM (active)
COC(=O)C=C(C)OP(=O)(OC)OC,outcome,[1],inactive
same,AC50,[2],29.8 µM (active)
same,AC50,[3],19 µM (active)
